Laboratory results as given in the supplement of paper PMC6555819.

Legend:
Assay in all cases: PBM binding z-score (relative to random genomic background probes); higher = stronger binding; sequences stand for … in GC…GCGATTGACAGCGTAGAATGAAGG
[1] = test system: FXR:RXRa (NR concentration 270 nM, RXRa partner concentration 90 nM)
Procedure, shortened: (§1)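 Ligand-free nuclear receptor dimers were bound for 1 h to custom Agilent 4×180K protein-binding microarrays. Detection used antibodies against each partner (one per run). Binding z-scores rest on regression-normalized fluorescence, with random background probes as the reference.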

[2] = test system: LXRa:RXRa (NR concentration 270 nM, RXRa partner concentration 90 nM)
Procedure, shortened: as §1

[3] = test system: LXRa homodimer (NR concentration 270 nM)
Procedure, shortened: as §1

[4] = test system: LXRb:RXRa (NR concentration 270 nM, RXRa partner concentration 90 nM)
Procedure, shortened: as §1

[5] = test system: LXRb homodimer (NR concentration 270 nM)
Procedure, shortened: as §1

[6] = test system: PPARa:RXRa (NR concentration 270 nM, RXRa partner concentration 90 nM)
Procedure, shortened: as §1

[7] = test system: PPARg:RXRa (NR concentration 180 nM, RXRa partner concentration 90 nM)
Procedure, shortened: as §1

[8] = test system: PPARg:RXRa 270nM:90nM, anti-RXR (NR concentration 270 nM, RXRa partner concentration 90 nM)
Procedure, shortened: as §1

[9] = test system: PPARg:RXRa 30nM:10nM, anti-RXR (NR concentration 30 nM, RXRa partner concentration 10 nM)
Procedure, shortened: as §1

[10] = test system: PPARg:RXRa 90nM:30nM, anti-RXR (NR concentration 90 nM, RXRa partner concentration 30 nM)
Procedure, shortened: as §1

[11] = test system: PPARg:RXRa DBDmut IVT, anti-RXR (DBD mutation: RXRa K156A/R161A, NR concentration 270 nM, RXRa partner concentration 90 nM)
Procedure, shortened: as §1

[12] = test system: PPARg:RXRa IVT, anti-PPARg (NR concentration 270 nM, RXRa partner concentration 90 nM)
Procedure, shortened: as §1

[13] = test system: PPARg DBDmut:RXRa IVT, anti-PPARg (DBD mutation: PPARg1 K132A/R137A, NR concentration 270 nM, RXRa partner concentration 90 nM)
Procedure, shortened: as §1

[14] = test system: PPARg DBDmut IVT, anti-PPARg (DBD mutation: PPARg1 K132A/R137A, NR concentration 270 nM)
Procedure, shortened: as §1

[15] = test system: PPARg homodimer (NR concentration 180 nM)
Procedure, shortened: as §1

[16] = test system: PXR:RXRa (NR concentration 270 nM, RXRa partner concentration 90 nM)
Procedure, shortened: as §1

[17] = test system: PXR homodimer (NR concentration 270 nM)
Procedure, shortened: as §1

[18] = test system: RARa:RXR (NR concentration 270 nM, RXRa partner concentration 90 nM)
Procedure, shortened: as §1

[19] = test system: RARa homodimer (NR concentration 270 nM)
Procedure, shortened: as §1

[20] = test system: RARb:RXRa (NR concentration 270 nM, RXRa partner concentration 90 nM)
Procedure, shortened: as §1

Sequence | PBM binding z-score [1] | PBM binding z-score [2] | PBM binding z-score [3] | PBM binding z-score [4] | PBM binding z-score [5] | PBM binding z-score [6] | PBM binding z-score [7] | PBM binding z-score [8] | PBM binding z-score [9] | PBM binding z-score [10] | PBM binding z-score [11] | PBM binding z-score [12] | PBM binding z-score [13] | PBM binding z-score [14] | PBM binding z-score [15] | PBM binding z-score [16] | PBM binding z-score [17] | PBM binding z-score [18] | PBM binding z-score [19] | PBM binding z-score [20]
CATACAGGGTCAGCTAGTCCAGAGTAGGGACGGC | 4.47 | 2.76 | -0.017 | 2.18 | 0.191 | 4.2 | 3.22 | 2.78 | 0.664 | 2.06 | 1.14 | 2.25 | 0.656 | 0.108 | 1.92 | 2.36 | -0.00687 | 2.91 | 0.913 | 3.94
GAACCAAGGTGAATAGGTCGTTGATGAGTAGGCG | 0.855 | 0.803 | -0.0902 | 0.55 | -0.922 | 2.46 | 1.74 | 1.97 | 0.275 | 1.25 | 1.81 | 2.56 | -0.234 | -0.27 | 0.411 | 0.765 | -0.0642 | 1.68 | -0.0573 | 1.95
CTCGAAAGGTCGTGCTCAGGAGAGTATACCAAAC | 4.89 | 3.56 | 0.247 | 3.12 | 0.29 | 4.7 | 2.62 | 3.59 | 1.02 | 2.48 | 0.885 | 1.49 | 0.0921 | 0.34 | 0.909 | 2.6 | 0.45 | 3.47 | 0.362 | 3.87
TAGCCTAGGTCATGCGGGCCATTATAGTGTCGGC | 4.23 | 3.27 | 0.473 | 1.96 | -0.482 | 3.6 | 2.62 | 2.47 | 0.148 | 1.56 | 2.07 | 2.84 | 0.0501 | -0.158 | 0.864 | 1.97 | 0.0749 | 2.7 | -0.379 | 3.69
GCAGACAGGTGAAACGCATGTAACTCAGGGTGGC | -0.379 | -0.173 | -0.544 | -0.265 | -1.29 | 0.825 | 0.841 | -0.0772 | -0.653 | -0.344 | 0.516 | 0.404 | -1.74 | -0.927 | -0.716 | -0.307 | -0.659 | -0.0582 | -0.606 | 0.532
TAGCCTAGGTCAGATCAGGCCAGTATACGCTATA | 2.57 | 1.55 | -0.196 | 0.898 | -0.239 | 1.69 | 0.794 | 0.923 | 0.0567 | 0.604 | 0.459 | 1.56 | 0.119 | -0.493 | 0.306 | 2.07 | -0.691 | 1.21 | -0.581 | 2.93
CCAGACAGTTGAAAGGTAACTCAGTCTGGTACGC | 0.192 | 0.408 | -0.24 | 0.365 | -0.0531 | 1.47 | 0.992 | 1.75 | 0.231 | 0.964 | 0.0148 | 0.0044 | -0.176 | -0.589 | 0.762 | 0.219 | 0.144 | 0.485 | 0.568 | 0.56
TAGCCTAGGTCATGCGGTCCAGTATAGTGTCGGC | 4.09 | 2.83 | 0.301 | 1.8 | -0.379 | 3.51 | 2.34 | 2.32 | 0.235 | 1.3 | 1.68 | 3.01 | -0.501 | 0.0737 | 0.743 | 1.77 | 0.0796 | 2.22 | -0.726 | 3.79
ACTATTAGTTGAGACGAGGTCAACCGATAGGTTG | 3.42 | 3.7 | 2.01 | 3.53 | 0.73 | 4.15 | 1.97 | 2.35 | 0.821 | 1.85 | 0.226 | 2.11 | 0.554 | 1.21 | 2.65 | 5.3 | 2.57 | 4.97 | 1.07 | 3.52
TAGCCTAGCTCATGGGCCAGTATACCACGCGAAC | -0.822 | -0.837 | -0.369 | -0.9 | -0.798 | -0.776 | 0.282 | -0.783 | -0.762 | -1.03 | -1.04 | -0.618 | 0.0751 | -0.524 | -0.407 | -0.739 | -0.677 | -0.584 | -0.475 | -0.413
ATCGAAAGGTCGTGATGTGAGTATACAGAAAGGC | 4.54 | 3.48 | 0.378 | 3.08 | 0.626 | 4.67 | 3.21 | 3.2 | 1.34 | 2.34 | -0.177 | 1.63 | 1.58 | 1.08 | 1.07 | 2.71 | 0.368 | 3.38 | 0.598 | 3.68
CCTGCTAGGTCGATGGTCAGCTAAAGCAGCTCGC | -0.156 | -0.179 | -0.637 | -0.279 | -0.599 | 0.0378 | 0.232 | 1.43 | -0.649 | 0.713 | 0.713 | 0.603 | -1.63 | -0.626 | -0.348 | -0.314 | -0.494 | -0.143 | -0.87 | 1.03
ATCTCTAGGTAACCAAGTTCAGTGGATGCCGAAC | 0.155 | 0.544 | 0.622 | 0.38 | 0.373 | 0.94 | 0.437 | 0.741 | 0.192 | 0.555 | 3.66 | 2.83 | 0.893 | 0.352 | 0.334 | 1.94 | 1.5 | 0.454 | 0.529 | 1.18
CTCGAAAGGTCGGTGGAGGTGAGTATACGGATAA | 2.34 | 1.77 | -0.129 | 1.41 | -0.0636 | 2.82 | 0.577 | 1.22 | 0.0571 | 0.88 | 0.0934 | 0.827 | 1.01 | -0.175 | 1.03 | 2.39 | -0.0117 | 2.63 | 0.0288 | 2.89
TAGCCTAGGTCATTGGGCGAGTATAGTACGCATC | 4.55 | 3.24 | 0.459 | 2.06 | 0.053 | 3.51 | 2.65 | 2.83 | 0.405 | 1.8 | 1.88 | 3.05 | 0.311 | -0.0966 | 1.15 | 1.59 | -0.283 | 2.09 | -0.259 | 3.69
CCAGACAGGTGAAGGGTAACTCAGTCTGGTACGC | -0.0331 | 0.00398 | -0.524 | 0.172 | -0.582 | 1.76 | 2.98 | 3.63 | 1.6 | 3.42 | 0.998 | 1.9 | -0.966 | -0.622 | 0.674 | -0.0608 | -0.0922 | 0.0219 | -0.195 | 1.04
CGTCAATGTTCAAGGTAACGTAACAGAAAGCAGC | -0.00254 | -0.129 | -0.233 | 0.0792 | 0.0791 | -0.0522 | 0.532 | 0.03 | 0.263 | 0.00705 | -0.165 | 0.397 | 0.371 | 0.433 | 0.235 | 0.00739 | -0.0049 | -0.00308 | 0.0887 | 0.375
GCGACTGGGGCTAAGCAGGTTACCATAAGGTTGG | -0.407 | -0.415 | -0.836 | -0.00625 | -0.83 | 0.342 | 0.147 | -0.288 | -0.707 | -0.68 | 0.815 | 0.343 | -0.64 | -1.34 | -0.237 | -0.0501 | -0.222 | 0.266 | -0.85 | 0.544
